Records with an inconclusive call do not appear. The source made the active and inactive calls. How the source made its calls: active means hit-call score of the fitted dose curve at least 0.9, where 1 is the maximum; inconclusive means response in the unintended direction; inactive means score below 0.9.
These compounds were tested against Nuclear receptor subfamily 4 group A member 2 (Homo sapiens) (UniProt P43354) (assay: ATG_NURR1_TRANS: Attagene TRANS-FACTORIAL HepG2 Assay for human Nuclear Receptor Related Protein 1 (NURR1) (AID 2282985)). Settings: HepG2 Attagene TRANS reporter, mRNA readout.
Sequence of Nuclear receptor subfamily 4 group A member 2 (Homo sapiens) (P43354 whole entry, looked up): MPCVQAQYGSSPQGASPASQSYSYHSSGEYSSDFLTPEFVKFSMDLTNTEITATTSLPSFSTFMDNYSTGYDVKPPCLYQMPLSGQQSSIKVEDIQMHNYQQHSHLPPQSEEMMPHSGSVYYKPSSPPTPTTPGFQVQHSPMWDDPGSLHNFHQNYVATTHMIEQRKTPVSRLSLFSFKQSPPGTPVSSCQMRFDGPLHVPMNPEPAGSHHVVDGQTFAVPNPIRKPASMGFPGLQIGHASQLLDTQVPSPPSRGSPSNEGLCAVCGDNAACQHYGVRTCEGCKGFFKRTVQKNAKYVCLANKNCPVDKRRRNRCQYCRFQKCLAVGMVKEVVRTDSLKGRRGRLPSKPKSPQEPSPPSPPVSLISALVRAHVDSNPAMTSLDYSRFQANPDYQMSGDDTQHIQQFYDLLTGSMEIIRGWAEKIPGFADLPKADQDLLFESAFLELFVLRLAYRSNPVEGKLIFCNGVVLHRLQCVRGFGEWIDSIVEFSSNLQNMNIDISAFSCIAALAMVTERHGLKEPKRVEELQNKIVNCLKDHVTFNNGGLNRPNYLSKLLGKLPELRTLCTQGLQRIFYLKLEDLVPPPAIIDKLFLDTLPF
Description: ATG_TRANS is a cell-based, multiplexed-readout assay that uses HepG2, a human liver cell line, with measurements taken at 24 hours after chemical dosing in a 24-well plate.ATG_NURR1_TRANS is one of 30 assay component(s) measured or calculated from the ATG_TRANS assay. It is designed to make measurements of mRNA induction, a form of inducible reporter, as detected with fluorescence intensity signals by Reverse transcription polymerase chain reaction (RT-PCR) and Capillary electrophoresis technology.Data from the assay component ATG_NURR1_TRANS was analyzed into 1 assay endpoint. This assay endpoint, ATG_NURR1_TRANS, was analyzed in the positive analysis fitting direction relative to DMSO as the negative control and baseline of activity. Using a type of inducible reporter, measures of mRNA for gain-of-signal activity can be used to understand the reporter gene at the transcription factor-level as they relate to the gene NR4A2. Furthermore, this assay endpoint can be referred to as a primary readout, because this assay has produced multiple assay endpoints where this one serves a reporter gene function. To generalize the intended target to other relatable targets, this assay endpoint is annotated to the nuclear receptor intended target family, where the subfamily is orphan.
Human liver HepG2 cells are transiently transfected with multiple reporter transcription units (MRTUs) in 6-well plates using FuGene 6 reagent (Roche; 3 ml FuGene/1 mg DNA). The MRTU constructs are regulated by a cis-regulating element (promoter). […] A major difference between the CIS and TRANS system is that in CIS activities of endogenous TFs are measured, whereas the TRANS assay evaluates changes in activities of exogenous, chimeric NR-Gal4 proteins. […] At the end of 24 hour incubation, total RNA was isolated using TriZol reagent (Invitrogen). The isolated RNA is then reverse-transcribed using oligo(dT) primer and Mo-MLV reverse transcriptase (Invitrogen) with DNAse I (Ambion) treatment for 30 min. The one-tenth of the produced cDNA was amplified by PCR using Taq DNA polymerase (Invitrogen) and two reporter sequence-specific primers. The PCR products were fluorescently labeled by primer extension with 6-arboxyfluorescein (6-FAM) 5'-labeled reporter sequence-specific primer (2 min at 95 C, 20 s at 68 C and 10 min at 72 C) and these products were digested with 5U of HpaI (New England Biolabs) for 2h at 37 C. The fragments were purified using Qiaquick PCR columns (Qiagen), analyzed on an ABI 3130xL genetic analyzer (Applied Biosystems) with peak positions identified by using a set of X-rhodamine (ROX)-labeled MapMarker1000 molecular weight standards (BioVentures). The raw capillary electrophoresis data was processed using Attagraph software (Attagene).

Structure (SMILES) | outcome | AC50
CCCC[C@H]1CN(CC2CCOCC2)C(=O)OC12CCN(C1(C)CCN(C(=O)c3c(C)ncnc3C)CC1)CC2 | inactive | –
Nc1nc(=S)c2[nH]cnc2[nH]1 | inactive | –
CSc1ccc(Oc2ccc(S(N)(=O)=O)cc2CN(C)C)cc1C | inactive | –
CCCCCCCC(=O)OC | inactive | –
CS(=O)(=O)c1ccc([C@@H](C[C@H]2CCC(=O)C2)C(=O)Nc2cnccn2)cc1Cl | inactive | –
C#CC(O)C(CC)CCCC (stereo not given) | inactive | –
COc1ccc(C(=O)Nc2nc3ccccc3c(NCc3ccccc3)c2C#N)cc1 | inactive | –
CCC(C)N(C)C(=O)c1cc2ccccc2c(-c2ccccc2Cl)n1 (stereo not given) | inactive | –
CN(C)CCCN1c2ccccc2Sc2ccc(Cl)cc21 | inactive | –
CCCCCCCCCCCCCCOS(=O)(=O)O | inactive | –
CCCCC(CC)CO (stereo not given) | inactive | –
Cn1cnc2c1c(=O)[nH]c(=O)n2C | inactive | –
CC1(C)C(=O)NC(=O)N1CO | inactive | –
COc1ccc(OC(F)(F)F)cc1CN[C@H]1CCCN[C@H]1c1ccccc1 | inactive | –
Oc1ccc(O)cc1 | inactive | –
Cc1cc(Cc2ccc(N)c(C)c2)ccc1N | inactive | –
C=CCCCCCCCCCCCC | inactive | –
O=C1c2c(O)cccc2Cc2cccc(O)c21 | inactive | –
O=C1NC(=O)C(c2ccccc2)(c2ccccc2)N1 | inactive | –
O=NO | inactive | –

Structure (SMILES) | outcome | AC50
O=C(O)c1cccnc1 | inactive | –
CCCC(=O)O | inactive | –
CC(=O)CC(c1ccccc1)c1c(O)c2ccccc2oc1=O (stereo not given) | inactive | –
Oc1ccccc1O | inactive | –
Cc1ccc(-c2cc(C(F)(F)F)nn2-c2ccc(S(N)(=O)=O)cc2)cc1 | inactive | –
COC(=O)CCCC(=O)OC | inactive | –
CCCCC(CC)COC(=O)CCCCCCCC(=O)OCC(CC)CCCC (stereo not given) | inactive | –
CC(=O)O | inactive | –
CC(C)(C)c1ccccc1 | inactive | –
O=C1O[C@H]([C@H](O)CO)C(O)=C1O | inactive | –
Cc1c(C)c2c(c(C)c1O)CCC(C)(COc1ccc(CC3SC(=O)NC3=O)cc1)O2 (stereo not given) | inactive | –
CC(=O)O[C@]1(C(C)=O)CC[C@H]2[C@@H]3C=C(Cl)C4=CC(=O)[C@@H]5C[C@@H]5[C@]4(C)[C@H]3CC[C@@]21C | inactive | –
CC(C)OC(=O)C(C)(C)Oc1ccc(C(=O)c2ccc(Cl)cc2)cc1 | – | 26.9 µM (active)
CCCCCCC(C=O)=Cc1ccccc1 | inactive | –
CC(N)=O | inactive | –
CC(=O)[C@@]1(O)CC[C@H]2[C@@H]3CCC4=CC(=O)CC[C@]4(C)[C@H]3CC[C@@]21C | inactive | –
c1ccc2occc2c1 | inactive | –
O=C(O)CN(CC(=O)O)CC(=O)O | inactive | –
CC(C)NCC(O)c1ccc(O)c(O)c1 (stereo not given) | inactive | –
O=C(Oc1ccccc1)c1cccc(C(=O)Oc2ccccc2)c1 | inactive | –

— PubChem BioAssay (EPA / NIEHS)
